In article PMC5540273 (PLoS ONE, 2017):

test system: PDGFRB; conditions: concentration: 1 μM, replicates: in singlicate; n = 1
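Further: KINOMEscan kinase panel screen.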

Compared with FC(F)(F)c1ccc(/C=C/c2cncnc2Nc2ccc3[nH]c(Cc4ccccc4)nc3c2)cc1 [GW709199], Cl.c1ccc(-c2ccc3c(Nc4ccc5[nH]ccc5c4)ccnc3c2)nc1 [GW440138] is higher in “%Inh” value: 0% for the first, 99.9% for the second.

O=C(Nc1cccc(-c2nn3ccccc3c2-c2ccnc(Nc3cccc(F)c3)n2)c1)c1c(F)ccc(F)c1Cl [GSK357952] and Cc1ccc(F)c(C(=O)Nc2cccc(-c3nn4ccccc4c3-c3ccnc(Nc4cccc(F)c4)n3)c2)c1F [GSK361061] are the same in “%Inh” value: 99.7% for the first, 99.7% for the second.

Going from O=C(Nc1ccccc1F)NC1CCN(c2ccnc(Nc3ccc(F)cc3)n2)CC1 [GSK1379800] to O=C(NC1CCN(c2ccnc(Nc3ccc(F)cc3)n2)C1)c1cc2ccccc2s1 (stereo not shown) [GSK1379716], the “%Inh” value rises from 11% to 28%.

First: Cc1occc1-c1ncc(OC[C@@H](N)Cc2c[nH]c3ccccc23)cc1-c1ccc2[nH]nc(C)c2c1.O=C(O)C(F)(F)F [GSK682037]
Second: Nc1ncc(-c2cccnc2)c2scc(-c3ccc4c(c3)CCN4C(=O)Cc3ccccc3)c12 [GSK683281]
The “%Inh” value of the first is lower: 81% for the first, 94.3% for the second.

Going from C[C@@H]1CC[C@@H](C(=O)Nc2ccccc2)CN1c1cc(-c2ccc3c(N)n[nH]c3c2)nc(N)n1 [GSK2286062] to O=C(Nc1n[nH]c2cc(-c3ccoc3)ccc12)C1CC1 [SB-738481], the “%Inh” value rises from 23% to 90%.

First: Cl.NC(=O)c1cccc(Nc2nccc(Nc3ccc(Oc4c(Cl)cccc4Cl)c(Cl)c3)n2)c1 [GW659009]
Second: Cc1ccc(S(=O)(=O)Nc2ccc(Nc3nccc(Nc4cccc5[nH]ncc45)n3)cc2)cc1 [GSK581271]
The “%Inh” value of the first is lower: 36% for the first, 73% for the second.

First: Cc1ccc(C(=O)Nc2ccc(Nc3ccnc4cc(-c5nccs5)ccc34)cc2O)cc1.Cl [GW494702]
Second: CC(C)(C)c1ccc2nccc(Nc3cccc(O)c3)c2c1 [GW856795]
The “%Inh” value of the first is higher: 74% for the first, 1% for the second.

CNC(=O)c1ccccc1Nc1nc(Nc2ccc(N3CCOCC3)cc2)ncc1Cl.Cl [GSK1576028] and CCCCc1nn2ncccc2c1-c1ccnc(Nc2ccc(N3CCN(C)CC3)cc2)n1 [GW684941] are the same in “%Inh” value: 100% for the first, 100% for the second.

First: COc1cc(Nc2nccc(-c3c(-c4cccc(NC(=O)c5c(F)cccc5F)c4)nn4ccccc34)n2)cc(OC)c1OC [GSK323521]
Second: COc1cc(Nc2nccc(-c3c(-c4cccc(NC(=O)c5c(F)cccc5F)c4)nn4ncccc34)n2)cc(OC)c1OC [GSK327238]
The “%Inh” value of the first is lower: 99.7% for the first, 100% for the second.

Compared with Nc1ncnc2c1nc(-c1ccccc1)n2-c1ccccc1 [SKF-97293], Nc1n[nH]c2cnc(-c3ccccc3)cc12 [SB-642124] is higher in “%Inh” value: 0% for the first, 21% for the second.

Going from Fc1ccc(-c2ncn(C3CCNCC3)c2-c2ccnc(Oc3ccc(-c4ccccc4)cc3)n2)cc1 [SB-245391] to Clc1ccc(-c2nn3ncccc3c2-c2ccnc(Nc3ccc4c(c3)OCCO4)n2)cc1 [GW829116], the “%Inh” value rises from 12% to 99.9%.

First: Cl.Cl.NCC(NCc1ccc(-c2ccnc3[nH]ccc23)s1)c1ccccc1 (stereo not shown) [GSK1321565]
Second: Cl.Cl.NCC(NC(=O)c1cc(-c2ccccc2)c(-c2ccnc3[nH]ccc23)s1)c1ccccc1 (stereo not shown) [GSK1321561]
The “%Inh” value of the first is lower: 44% for the first, 45% for the second.

First: CC(=O)N1CCN(c2ccc(Nc3nccc(-c4sc(C(C)C)nc4-c4cccc(NS(=O)(=O)c5cccc(Cl)c5)c4)n3)cn2)CC1 [GSK1660437]
Second: CC(C)c1nc(-c2cccc(NS(=O)(=O)c3c(F)cccc3F)c2F)c(-c2ccnc(Nc3ccc(N4CCOCC4)nc3)n2)s1 [GSK2008607]
The “%Inh” value of the first is lower: 99% for the first, 100% for the second.

Going from COc1ccc(Nc2nccc(N3CCC(NC(=O)Nc4cccc(OC)c4)C3)n2)cc1 (stereo not shown) [GSK1379742] to COc1ccc(Nc2nccc(NCCNC(=O)c3cc4ccccc4s3)n2)cc1 [GSK1379896], the “%Inh” value falls from 23% to 15%.

Compared with Nc1ncc(-c2ccc3nccc(-c4ccncc4)c3c2)cc1S(=O)(=O)N1CCOCC1 [GSK1627798], c1ccc(-c2n[nH]cc2Nc2ccnc3ccccc23)nc1 [GW694077] is higher in “%Inh” value: 13% for the first, 65% for the second.

First: NCCCC(NC(=O)c1cc(Br)c(-c2ccnc3[nH]ccc23)s1)c1ccccc1.O=C(O)C(F)(F)F.O=C(O)C(F)(F)F (stereo not shown) [GSK1287544]
Second: CCn1c(-c2nonc2N)nc2c(C#CC(C)(C)O)ncc(OCCCCN)c21.O=C(O)C(F)(F)F.O=C(O)C(F)(F)F [GSK507274]
The “%Inh” value of the first is higher: 28% for the first, 25% for the second.

Compared with COc1cccc(C2=C(Nc3ccc(Cl)c(C(=O)O)c3)C(=O)NC2=O)c1 [SB-390769], CN(c1ccc(NC(=O)Nc2cc(C(F)(F)F)ccc2F)cc1)c1ccnc(Nc2ccc(S(N)(=O)=O)cc2)n1 [GW809893] is higher in “%Inh” value: 5% for the first, 99.9% for the second.

First: O=C(Nc1n[nH]c2nc(-c3ccc(O)cc3)ccc12)C1CC1 [SB-710363]
Second: Cn1cc(-c2[nH]c3cc(NC(=O)[C@H](N)C4CCCCC4)cc4c3c2C=NNC4=O)cn1
The “%Inh” value of the first is lower: 32% for the first, 100% for the second.

With O=C(Nc1cccc(-c2nn3ccccc3c2-c2ccnc(Nc3cccc(C(F)(F)F)c3)n2)c1)c1c(F)cccc1F [GSK292658] the “%Inh” value was 97.3%.
